Values joined by “and” are separate entries in the source; they are usually repeats but may differ in a detail not shown here. Equal entries are not always repeated. ± gives the standard deviation of the averaged measurements.
Key:
ES2 = assay: cell viability relative to DMSO control (MTS) (fraction of DMSO control); higher = more viable cells / less growth inhibition; settings: 10 µM; 48 h
Method in brief: (§1)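 TOV-21G and ES2 clear cell carcinoma cells were seeded at 5000 cells per well in 96-well plates and grown for 24 h. Cells then received a 367-compound […] library at 10 µM final concentration, with DMSO in control wells. After 48 h, viability was read by MTS assay (CellTiter 96 AQueous One Solution) following the maker's protocol. Cell viability is expressed as a fraction of the DMSO control.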

TOV-21G = assay: as above; settings: 10 µM; 48 h
Method in brief: as §1

SMILES	cell viability (ES2)	cell viability (TOV-21G)
C[C@@H]1O[C@@H](O[C@H]2C[C@@H](O)[C@]3(CO)[C@H]4[C@H](O)C[C@]5(C)[C@@H](C6=CC(=O)OC6)CC[C@]5(O)[C@@H]4CC[C@]3(O)C2)[C@H](O)[C@H](O)[C@H]1O [Ouabain]	0.439	0.279
C[C@H]1O[C@@H](n2cnc3c(N)ncnc32)C[C@@H]1O [2',5'-dideoxyadenosine]	0.972	1.05
COC[C@H]1OC(=O)c2coc3c2[C@@]1(C)C1=C(C3=O)[C@@H]2CCC(=O)[C@@]2(C)C[C@H]1OC(C)=O [Wortmannin]	0.956 ± 0.059	0.6 ± 0.027
O=C1Nc2ccccc2C2(CCN(CCc3ccc(C(F)(F)F)cc3)CC2)O1	0.915	1.12
CN1C(=O)[C@]2(Cc3cn([C@]45C[C@@]67SS[C@@](CO)(C(=O)N6[C@H]4Nc4ccccc45)N(C)C7=O)c4ccccc34)SS[C@@]1(CO)C(=O)N2C [Chetomin]	0.32	0.254
CC(C)[C@@H]1NC(=O)[C@H](C)OC(=O)[C@@H](C(C)C)NC(=O)[C@@H](C(C)C)OC(=O)[C@H](C(C)C)NC(=O)[C@H](C)OC(=O)[C@@H](C(C)C)NC(=O)[C@@H](C(C)C)OC(=O)[C@H](C(C)C)NC(=O)[C@H](C)OC(=O)[C@@H](C(C)C)NC(=O)[C@@H](C(C)C)OC1=O [Valinomycin]	0.482	0.355
CC1=C2C[C@H]3[C@@H](CC=C4C[C@@H](O)CC[C@@]43C)[C@@H]2CC[C@]12O[C@@H]1C[C@H](C)CN[C@H]1[C@H]2C [cyclopamine]	0.92	0.927
C[C@@H]1C[C@@H]([C@H](O)CC2CC(=O)NC(=O)C2)C(=O)[C@@H](C)C1 [Cycloheximide]	0.547	0.373
CCC1(c2ccc(N)cc2)CCC(=O)NC1=O (stereo unspecified) [Aminoglutethimide]	1.08	0.918
C/C=C(/C)C(=O)O[C@H]1C(C)=C2[C@H]([C@@H]1OC(=O)CCCCCCC)[C@@](C)(OC(C)=O)C[C@H](OC(=O)CCC)[C@@]1(O)[C@H]2OC(=O)[C@@]1(C)O [Thapsigargin]	0.505	0.348
CN[C@@H]1C[C@H]2O[C@@](C)([C@@H]1OC)n1c3ccccc3c3c4c(c5c6ccccc6n2c5c31)C(=O)NC4 [Staurosporine]	0.301	0.239
CC[C@@]1([C@@H]2O[C@@H]([C@H]3O[C@@](O)(CO)[C@H](C)C[C@@H]3C)C[C@@H]2C)CC[C@H]([C@]2(C)CC[C@]3(C[C@H](O)[C@@H](C)[C@@H]([C@@H](C)[C@@H](OC)[C@H](C)C(=O)O)O3)O2)O1 [Monensin]	0.419	0.368
CO/C1=C\C(C)=C\[C@@H](C)[C@@H](O)[C@@H](C)C/C(C)=C/C=C/[C@H](OC)[C@@H]([C@@H](C)[C@@H](O)[C@H](C)[C@@]2(O)C[C@@H](O)[C@H](C)[C@@H](C(C)C)O2)OC1=O [Bafilomycin A1]	0.467	0.395
N[C@@H]1C[C@H]1c1cc(F)cc(F)c1OCc1ccccc1 [S2101 (LSD1 inhibitor II)]	0.792	1.04
O=C(O)c1nn(Cc2ccc(Cl)cc2Cl)c2ccccc12 [Lonidamine]	0.925	1.09
COC(=O)C1(OC)CC2OC1(C)n1c3ccccc3c3c4c(c5c6ccccc6n2c5c31)C(=O)N(C)C4 (stereo unspecified)	1 and 1.11	0.914 and 1.01
CC[C@@]1(O)C(=O)OCc2c1cc1n(c2=O)Cc2cc3ccccc3nc2-1 [Camptothecin]	0.527	0.267
CC(C)(c1ccc(OCC2CO2)cc1)c1ccc(OCC2CO2)cc1 (stereo unspecified)	0.975	1.27

From the supplement of paper PMC12669797
